Results: PubChem BioAssay (NCI)
About 79,000 compounds went through this panel and 15% of them were active in at least one assay; those are over-represented in the sample as a whole. Values without a mark were called inactive. Activity calls are given as the source filed them. Cut-off read from the data, not from the text of the source: active = growth inhibition above about 70%; inactive = the rest.

Assays:
[1] = NCI Yeast Anticancer Drug Screen. Data for the rad50 strain (AID 155);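 note: 0% = growth of vehicle-only cultures of the same strain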; conditions: S. cerevisiae rad50 strain growth inhibition, stronger effect = higher value; at 50.0 µM unless noted
Procedure, shortened: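 Yeast carrying a defined DNA repair defect were exposed to test compounds, and growth was compared with vehicle-treated controls to give percent inhibition.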

[2] = NCI Yeast Anticancer Drug Screen. Data for the mec2-1 strain (AID 157); conditions: S. cerevisiae mec2-1 strain, stronger effect = higher value; at 50.0 µM unless noted
Procedure, shortened: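 Using mec2-1 yeast: add compound, measure growth, express inhibition versus vehicle-treated cultures.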

[3] = NCI Yeast Anticancer Drug Screen. Data for the sgs1 mgt1 strain (AID 161);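 note: 0% = growth of cultures given vehicle only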; conditions: S. cerevisiae sgs1 mgt1 strain, stronger effect = higher value; at 50.0 µM unless noted
Procedure, shortened: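 This yeast growth screen uses a strain with defined DNA-repair lesions; compound-treated growth is compared with vehicle-treated growth.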

[4] = NCI Yeast Anticancer Drug Screen. Data for the cln2 rad14 strain (AID 165);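 note: 0% = growth equal to vehicle treated cultures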; conditions: S. cerevisiae cln2 rad14 strain, stronger effect = higher value; at 50.0 µM unless noted
Procedure, shortened: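 Yeast strain cln2 rad14, bearing defects in cell cycle control and DNA repair, serves as the test system; values reflect growth inhibition compared with vehicle.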

[5] = NCI Yeast Anticancer Drug Screen. Data for the bub3 strain (AID 167); conditions: S. cerevisiae bub3 mutant strain, stronger effect = higher value; at 50.0 µM unless noted
Procedure, shortened: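 Compounds were applied to a genetically altered yeast strain carrying a cell-cycle control defect. Growth inhibition was scored against vehicle-treated controls.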

[6] = NCI Yeast Anticancer Drug Screen. Data for the mlh1 rad18 strain (AID 175); conditions: S. cerevisiae mlh1 rad18 strain growth inhibition, stronger effect = higher value; at 50.0 µM unless noted
Procedure, shortened: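 Steps: expose repair-defective yeast to compound; measure growth; express inhibition against vehicle-treated controls.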

SMILES | growth inhibition [1] | growth inhibition [2] | growth inhibition [3] | growth inhibition [4] | growth inhibition [5] | growth inhibition [6]
CCOC(=S)SCC(=O)CSC(=S)OCC | 73.8% (active) | 12.1% | 21.7% | 9.7% | 50.2% | 2.15%
CC(Nc1ncc2c(n1)-c1ccccc1OC2)C(=O)O (stereo unspecified) | -2.45% | 2.1% | -11.4% | -7.8% | -31.4% | 16.3%
c1ccc2nn(C3CCCO3)nc2c1 (stereo unspecified) | 0.75% | -16.5% | -21.9% | -29.4% | 3.15% | -43.5%
CNNC(=O)C(O)C(C)(C)CO (stereo unspecified) | -4.45% | 8.5% | -4.3% | 20.1% | 6.5% | 9.8%
CC(C)OC(=O)Nc1cccc(Cl)c1F | 15.9% | -10.8% | -6.2% | -0.75% | 8.2% | 8.65%
O=C(O)C(Cc1cccs1)C(=O)O | -12.8% | 0.6% | -15.2% | 41.5% | -18.6% | -4.25%
COc1cccc(N)c1N | 21.4% | -15.2% | -3.6% | 4.6% | -16.9% | -9.2%
CCSc1nc2n(c(=S)n1)CCN2C | 15.4% | -3.5% | 13.8% | 6.5% | 22.6% | 18.2%
Cc1cc(C)c2c(c1)CC(C)(C)CC2=O | 4% | -7.95% | -1.1% | 2.5% | -4.55% | -2.6%
CC1(C)CC(O)CC(C)(C)N1 | 2.9% | -8.7% | -1.6% | -2.6% | -1% | 1.9%
COc1cccc(Br)n1 | -4.15% | -17.1% | 6.95% | 15.1% | -8.85% | 26.9%
COC(=O)c1ccccc1NC(=O)c1c(-c2ccccc2Cl)noc1C | 72% (active) | 67.8% | 88.6% (active) | 46.9% | 77.2% (active) | 54.9%
Cc1c2ccccc2nc(CS(C)(=O)=O)[n+]1[O-] | -16.9% | -1.8% | -4.75% | -51.6% | -16.7% | -5.5%
CCN(CC)C/C(C)=C(/c1ccccc1)c1ccccc1S(N)(=O)=O | 5.8% | 4.15% | -1.5% | -30.6% | 1.15% | 9.65%
c1ccc(-c2cn(-c3ccccc3)nn2)cc1 | -1% | -4.5% | -13.7% | -22.9% | -28.8% | 0.6%
[N-]=[N+]=C(C(=O)CN1CCCC1=O)S(=O)(=O)c1ccccc1 | 10.4% | -6.4% | -6.55% | 9.1% | -2.85% | 16.2%
CC1=N[C@@H](C(=O)NCC(N)=O)Cc2c1[nH]c1ccccc21 | 11.7% | 10.1% | 8.65% | -7.85% | -4.25% | 4.4%
O=C(O)c1cc(C(=O)C(=O)c2cc(C(=O)O)c(O)c3ccccc23)c2ccccc2c1O | -31.7% | -25.4% | -7.15% | -0.4% | -17.9% | -19.4%
Nc1nc(=S)[nH]c(=S)[nH]1 | 22.9% | 19.4% | 10.9% | 2.7% | 17.2% | -4.45%
[N-]=[N+]=Nc1c2c(nc3ccccc13)CCCC2 | -38.1% | -10.2% | -21.4% | -51.1% | 0.3% | -4.4%
Cc1[nH]n(-c2ccc(Cl)cc2)c(=O)c1N=Nc1cccc(C(F)(F)F)c1 | 21.8% | 2.05% | 2.1% | 7.45% | -2.05% | 2%

SMILES | growth inhibition [1] | growth inhibition [2] | growth inhibition [3] | growth inhibition [4] | growth inhibition [5] | growth inhibition [6]
COc1ccc2[nH]c3cc4c(=O)c5cc(OC)ccc5[nH]c4cc3c(=O)c2c1 | -31.6% | -15.8% | -6.2% | 5.05% | -2.9% | -37.6%
CN1C(=O)n2c(nc3ccccc32)C(Cl)(Cl)C1=O | 13.8% | 10.3% | 3.25% | 20.4% | 34.7% | 42%
CSc1ccc2c(c1)N(CCCN(C)C)c1ccccc1S2 | -15% | -4.15% | -1.05% | -13.8% | 44.5% | 33.5%
CN(C1=CC(=O)c2ccccc2C1=O)C1CCCCC1 | 14.1% | 49.5% | 37.4% | -7.05% | 63% | 42.2%
O=C(CC(=O)c1cc(Cl)ccc1O)c1ccc2ccccc2n1 | -0.35% | 13.2% | 18.8% | -21.8% | -2.85% | 22.4%
Cc1ccc(NC(=O)Oc2ccc(C#N)cc2)c(C)c1 | 7.45% | -22.8% | -0.9% | 2.05% | -3.35% | 8.9%
CN(C)c1ccc(N=C(C#N)C(=O)c2ccccc2)cc1 | -4.3% | 17.6% | -6.7% | -21.6% | -15% | -12.2%
C=C(C)C(C(=O)OCC)C(=O)OCC | 3.4% | -2.75% | 7.4% | 10.5% | -21.8% | -4.85%
Cc1cc(=O)[nH]c(N/N=C/C=C/c2ccccc2)n1 | -35.4% | -25.7% | -17.1% | -15.8% | -15.8% | -25.9%
COC1CC(n2ccc(=O)[nH]c2=O)OC1CO (stereo unspecified) | -8.25% | -10.6% | 2.65% | 28.1% | -25.6% | 6.4%
CCOc1ccccc1N1CCN(CC(O)CSc2ccccc2)CC1 (stereo unspecified) | 1.3% | -9.25% | -6.2% | -33.6% | 4.95% | -2.65%
Cn1c(=O)c2[nH]c(Nc3cccc(Cl)c3)nc2n(C)c1=O | -26.3% | 8.75% | -18.8% | -13.2% | -1.85% | 17.1%
CC(C)=NNC(=O)c1ccc(N)cc1 | 36.1% | 15% | 14.4% | 15.8% | 22.1% | 15.3%
Nc1cc(S(=O)(=O)O)cc2cc(S(=O)(=O)O)cc(S(=O)(=O)O)c12 | -31.6% | -51% | -29.6% | -144% | -17.5% | 23.4%
O=[N+]([O-])C(C(Cl)=C(Cl)Cl)=C(N1CCOCC1)N1CCOCC1 | -25.2% | -21.1% | -19.1% | -9.6% | 5.1% | 1.85%
CCN(CC)CC(C)O (stereo unspecified) | 39.7% | 13.2% | 21% | -26.9% | -9.45% | 30.6%
COC(=O)c1nnn(-c2ccc(Cl)cc2C)c1C(=O)c1ccc(OC)cc1 | -33.4% | 0.95% | -11.8% | -2.45% | -9.1% | -20.2%
O=C1OC(c2ccccc2)Cc2ccccc21 (stereo unspecified) | -20.2% | -10.8% | -22.1% | 4.55% | 3.15% | -9.9%
COC(=O)C1=Nc2c(C)nn(-c3ccccc3)c2N=C(c2ccc([N+](=O)[O-])cc2)C1 | -18.4% | 0.6% | -0.55% | -67.1% | -34% | 10.3%
O=C(NCCCl)NC1C(O)OC(CO)C(O)C1O (stereo unspecified) | 93.2% (active) | 96% (active) | 93.8% (active) | 76.5% (active) | 96.8% (active) | 96.7% (active)
